A selection follows.
aSyn UTR act = Activators via SNCA 5'UTR binding, MLPCN; AID 1814, 2009; activity score, % (tested at 7.5 µM), hits read low; 300,000 compounds, 7.1% hits; alpha-synuclein 5'UTR reporter, activators screen; in the data active means activity score below about -60%
The depositor's hits bear a star.

SMILES	aSyn UTR act
Cc1[nH]c2ccccc2c1C(=O)C(=O)Nc1ccc2c(c1)OCCO2	-126*
O=C(Cc1nc2ccccc2[nH]1)c1ccc(Br)cc1	-190*
COc1ccccc1-n1cc2ccc([N+](=O)[O-])cc2n1	-119*
Cn1ccsc1=NC(=O)c1ccc(S(=O)(=O)C(F)F)cc1	-96*
Oc1ccc(Br)cc1C=Nc1ccc2c3c(cccc13)CC2	-69*
CC(=O)N1N=C(c2ccc(C)cc2)OC1c1ccc(C(C)C)cc1 (configuration not stated)	-182*
Cc1ccc(NC(=O)c2ccc3nc[nH]c3c2)cc1C	-170*
CC(=O)c1ccccc1OC(=O)c1ccc(-c2ccccc2)cc1	-78*
COc1ccccc1C(=O)NN=C1CCN(Cc2ccccc2)CC1	-73*
Cc1cccnc1Nc1nc(-c2ccccc2)cs1	-128*
COc1cccc(/C=N/Nc2cc(N3CCOCC3)ncn2)c1O	72
O=C(Nc1ccc2ccccc2c1)c1cccnc1	-161*
COc1ccc(-c2csc(NCc3ccco3)n2)cc1	-160*
Cc1cc(/C=N/NC(=O)c2ccsc2)c(C)n1-c1cnccn1	-77*
CC(C)(C)C(=O)Nc1ccc2oc(-c3cc(F)c(F)cc3Cl)nc2c1	-252*
COc1cccc(C(=O)Nc2ccc3nc4n(c(=O)c3c2)CCCC4)c1	-76*
Nn1c(SCc2ccccc2F)nnc1-c1cccnc1	-177*
O=C(Nc1ccc(S(=O)(=O)N2CCCCCC2)cc1)c1[nH]ncc1[N+](=O)[O-]	86
COc1ccc(C(=O)Nc2ccccc2C(=O)Nc2cc(C)ccn2)cc1	-107*
Cc1c(-c2ccccc2)nnn1-c1ccc(F)cc1F	-93*
COc1cccc(CNc2cc(C)ccn2)c1O	-94*
COc1cc(/C=C2\COC/C(=C\c3cc(OC)c(OC)c(OC)c3)C2=O)cc(OC)c1OC	103
CCN(C(=O)c1ccco1)c1nnc(-c2ccc(OC)cc2)s1	-135*
FC(F)(F)c1ccc(NCc2ccccn2)nc1	-167*
COC(=O)c1ccc(-c2noc(CN3C[C@H]4CC[C@H]3C4)n2)cc1	-119*
SMILES	aSyn UTR act
COc1ccc(-c2csc(NC(=O)CC(C)C)n2)cc1	-128*
O=C(Nc1ccc2nccnc2c1)Nc1ccccc1Cl	-90*
CC1=NN(C(N)=S)C(=O)C1N=Nc1cccc(Cl)c1 (configuration not stated)	-86*
CC(=O)Nc1ccc(SCc2ncc(-c3ccccc3)o2)cc1	-130*
CCOc1nc(C)ccc1-c1noc(-c2ccco2)n1	-79*
CCOc1ccc(/C=N/N2C(C)CCCC2C)cc1 (configuration not stated)	-77*
O=C(Nc1ccccc1Br)c1ccc2nccnc2c1	-113*
O=C(O)c1ccc(/C=N/Nc2ccc(F)cc2F)cc1	-111*
Cc1cc(C)nc(SCC(=O)NC2=NN=C(c3ccc(Br)cc3)CS2)n1	-74*
C/C(N)=C(/C#N)C(=O)CSc1nnc(Nc2ccccc2)s1	-125*
CC(/C=C/c1ccccc1)=N/NC(=O)c1cnccn1	-120*
O=C(Nc1cccc(-c2ccc(N3CCOCC3)nn2)c1)c1ccccc1Cl	-110*
CC(C)(C)Cc1nnc(NC(=O)CCc2ccccc2)s1	-124*
COc1cc(SC)ccc1C(=O)Nc1ccc(C)cc1	-142*
Oc1c(CN2CCN(c3ccccc3)CC2)cc(Br)c2cccnc12	85
C=CCNC(=O)c1ccc(CN(c2ccc(OCC)cc2)S(=O)(=O)c2ccc(C)cc2)cc1	-93*
CCc1ccc(NC(=O)Nc2cnccn2)cc1	-104*
CCOCCn1c(COc2ccc(C)cc2)nc2ccccc21	-118*
O=C(COC(=O)Cn1cnc2ccccc21)Nc1ccc2c(c1)C(=O)c1ccccc1C2=O	-153*
CCC1=Nc2cc(C(=O)NCCCOC)ccc2Sc2ccccc21	74
O=C(N/N=C/c1cccc(F)c1)c1c(O)c2c([nH]c1=O)CCCC2	-137*
Cc1ccc(-c2csc(NC(=O)c3cccc(C)c3)c2C(=O)O)cc1	-71*
Cn1nnnc1SCC(=O)Nc1nc2c(s1)CCCC2	-102*
CC1CC(C)CN(S(=O)(=O)c2ccc(C(=O)NCCCn3ccnc3)cc2)C1 (configuration not stated)	98
CC(C)N1C(=O)CC(Nc2ccc(N3CCOCC3)cc2)C1=O (configuration not stated)	-145*
SMILES	aSyn UTR act
O=c1c(Cl)c(N/N=C/c2ccc(Cl)cc2)cnn1-c1ccccc1	-85*
CC1CCN(Cc2nc(-c3ccccc3)no2)CC1	-190*
Cc1ccc(NC(=O)C2COc3ccccc3O2)nc1 (configuration not stated)	-106*
O=c1c2c(nc3c(-c4cccc(Br)c4)c[nH]n13)CCCC2	69
Cc1cc(=O)n2cc(-c3ccccc3)nc2[nH]1	-70*
O=C(Nc1cccnc1)c1ccc([N+](=O)[O-])o1	-202*

Compound activity from PubChem.
